hcDAF12 agonist – activators of H. contortus DAF-12 nuclear receptor; 370,000 compounds, 1.4% hits; activation, % at 6.8 µM; AID 652067; HEK293 hcDAF-12 lit1-tk-luc reporter, luminescence; 0% DMSO, 100% Δ7-dafachronic acid;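 active = activation above the mean of all tested compounds plus 3 SD, cut at about 5.5% in these data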;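 also: 100% = response to 3 µM Δ7-dafachronic acid high control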
hgDAF-12 ag – agonists of H. glycines DAF-12 nuclear receptor. HEK293 GAL4-hgDAF12 UAS-luciferase reporter, agonist luminescence; normalized to butyrate control. activation, % at 6.8 µM. 370,000 compounds, 1.8% hits. AID 687014;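 active = activation above a cutoff set at the mean of all screened compounds plus 3 SD, cut at about 10% in these data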;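 also: 0% = DMSO wells and 100% = sodium butyrate wells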
DAX1 inh-1 – NR0B1 (DAX1) inhibition; P51843; 340,000 compounds, 0.99% hits; inhibition, % at 6.75 µM; HEK293 Gal4-DAX1 luciferase reporter, luminescence;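 active = inhibition above the mean over all tested compounds plus 3 SD, cut at about 4.2% in these data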;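 also: 0% = DAX1-transfected cells with DMSO and 100% = empty-vector control cells with DMSO; inhibition shows as a rise in luminescence from relieved DAX1 repression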
Target sequence (P51843 207-470 limits assumed): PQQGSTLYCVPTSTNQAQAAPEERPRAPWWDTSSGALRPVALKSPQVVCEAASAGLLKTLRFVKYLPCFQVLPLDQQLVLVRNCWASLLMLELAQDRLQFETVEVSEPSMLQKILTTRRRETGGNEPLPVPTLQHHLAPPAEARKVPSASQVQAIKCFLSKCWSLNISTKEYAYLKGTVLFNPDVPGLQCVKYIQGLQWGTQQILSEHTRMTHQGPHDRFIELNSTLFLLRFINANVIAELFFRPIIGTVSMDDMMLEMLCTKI
DAX1 inh-2 – DAX1 (NR0B1) inhibition, primary screen | inhibition, % at 6.8 µM | AID 652010 | 370,000 compounds, 1.1% hits | HEK293T StAR-luciferase reporter, SF-1/DAX-1 repression relief;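 active = inhibition above the mean over all tested compounds plus 3 SD, cut at about 3.6% in these data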;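 also: 0% = DAX-1 cells with DMSO and 100% = cells lacking DAX-1 with DMSO; higher inhibition means more luminescence from relief of DAX-1 repression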
ssDAF-12 act – S. stercoralis DAF-12 activation, primary screen | HEK293 ssDAF-12/GRIP1 lit1-tk-luc reporter, luminescence; % of 3 µM dafachronic acid response | activation, % at 6.8 µM | 370,000 compounds, 1% hits | AID 652126;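 active = activation above the mean over all tested compounds plus 3 SD, cut at about 0.9% in these data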;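 also: 0% = DMSO-only wells and 100% = 3 µM delta7-dafachronic acid wells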
LXR ag – counter-screen for hcDAF-12 agonists: agonists of human LXR-beta; shares compounds with hcDAF12 agonist; HEK293 Gal4-LXR tk-luc reporter, luminescence, 24 h; normalized: DMSO 0%, positive control 100%; activation, % at 6.8 µM; 3,400 tested, under 10 active; AID 743027;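 active = mean percent activation of the reporter above a cutoff set as the average over tested compounds plus their standard deviation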
Target sequence (P55055 whole entry, looked up, the tested form may be a part): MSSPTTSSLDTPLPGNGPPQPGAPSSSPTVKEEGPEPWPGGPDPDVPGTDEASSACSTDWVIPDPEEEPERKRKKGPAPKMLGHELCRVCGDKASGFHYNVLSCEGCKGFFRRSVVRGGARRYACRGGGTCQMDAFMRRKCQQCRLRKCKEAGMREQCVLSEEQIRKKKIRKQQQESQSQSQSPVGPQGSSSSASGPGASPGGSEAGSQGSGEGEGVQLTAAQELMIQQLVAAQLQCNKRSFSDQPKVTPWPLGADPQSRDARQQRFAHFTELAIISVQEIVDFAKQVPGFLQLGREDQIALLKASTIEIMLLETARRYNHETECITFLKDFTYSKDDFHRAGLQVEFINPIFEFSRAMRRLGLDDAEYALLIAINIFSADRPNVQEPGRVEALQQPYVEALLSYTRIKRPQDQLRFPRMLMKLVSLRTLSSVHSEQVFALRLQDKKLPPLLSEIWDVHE
hcDAF12 ag – hcDAF-12 agonism, confirmation assay. shares compounds with hcDAF12 agonist. HEK293 hcDAF-12 lit1-tk-luc reporter, luminescence; % of Δ7-dafachronic acid response. activation, % at 6.8 µM. 3,400 compounds, 61% hits. AID 743032;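 active = mean activation across triplicate tests above the threshold derived from the earlier primary screen, cut at about 5.5% in these data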;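 also: 0% = DMSO only wells and 100% = 3 µM Δ7-dafachronic acid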
Numbers without * were called inactive; . = no result shown. Hits are enriched below; roughly 4.1% of the tested compounds scored in any of these assays.

SMILES | hcDAF12 agonist | hgDAF-12 ag | DAX1 inh-1 | DAX1 inh-2 | ssDAF-12 act | LXR ag | hcDAF12 ag
Cc1ccc(CNc2ncccc2-c2nc3cc(Cl)ccc3o2)cc1 | 2.1 | 0.3 | 0.2 | -0.2 | -0.3 | . | .
Cc1cc(SCC(=O)c2cccs2)nc2c(C)cccc12 | 6.8* | 2.6 | 1.3 | 0.1 | -0.7 | -0.2 | 2.6
COc1ccc(NC(=O)c2sc(SCc3ccccc3)nc2N)cc1 | -1.0 | -0.2 | 0.2 | 0.3 | -0.6 | . | .
COc1ccc(NC(=O)c2sc(SC)nc2N)cc1 | 7.3* | 12.8* | 1.1 | 1.2 | 1.3* | 0.6 | 9.2*
CCCC(=O)Nc1cccc(-c2nc3cc(C)c(C)cc3o2)c1 | 7.2* | 6.6 | 1.2 | 4.3* | -0.1 | 0.9 | 3.6
COc1ccc2c(c1)C[C@@H](CON1C(C)(C)CCCC1(C)C)N2S(=O)(=O)c1ccc(C)cc1 | -3.8 | 0.0 | . | . | -1.7 | . | .
CN(C)c1nc(N)nc(-c2nc3ccccc3s2)n1 | 9.3* | 11.1* | 3.0 | 3.4 | 1.6* | 1.5 | 15.6*
COc1cccc(C(=O)N[C@H](C(=O)N2CCC[C@H]2C(=O)NCCc2ccccc2Cl)C(C)C)c1 | 2.1 | 1.9 | . | -1.1 | -1.2 | . | .
Cc1nn2c(-c3ccncc3)nnc2c2ccccc12 | -2.8 | 0.9 | -0.1 | 0.2 | -1.3 | . | .
Cc1ccccc1C(=O)Nc1ccc2c(c1)OCO2 | 6.8* | 12.9* | -1.2 | 3.0 | 0.1 | 1.6 | 4.7
CC(C)C[C@H](NC1(C(=O)NCCc2c[nH]c3ccccc23)CCN(C)CC1)C(=O)NCCCc1ccccc1 | -0.6 | 3.5 | . | . | -1.7 | . | .
CCN(CC)c1ccc(/C=N/NC(=O)c2ccccn2)cc1 | 6.8* | 11.1* | 3.8 | 1.3 | 0.8 | 1.3 | 7.1*
COC(=O)[C@@]12CCCCC3=C1N(CCC3)C(=O)[C@H]2CC(=O)NCCc1ccccc1OC | -1.6 | 0.1 | . | -0.4 | -0.5 | . | .
CC(=O)CC[C@@H]1CC[C@]2(CCCN(C(=O)c3ccc4ccccc4n3)C2)O1 | 0.8 | 1.8 | . | -0.7 | -0.6 | . | .
Cc1cccc(NC(=O)COC(=O)Cc2c[nH]c3ccccc23)c1C | 0.8 | 1.8 | -0.6 | -0.3 | -0.3 | . | .
COc1cc(Cl)ccc1OCc1cc(C(=O)NCC(C)(C)N2CCOCC2)no1 | 1.9 | 5.6 | -0.6 | 1.2 | -0.6 | . | .
N#Cc1cnc2cc(-c3ccccc3)nn2c1N | 2.5 | 3.7 | . | 0.2 | -0.8 | . | .
c1ccc(-c2cnnc(-c3ccccn3)n2)cc1 | 7.1* | 5.1 | 1.7 | 2.0 | -0.9 | 0.4 | 2.3
O=C(/C=C\Nc1cccc(F)c1)c1cccs1 | 9.8* | 8.0 | 3.1 | 3.6* | 1.5* | 2.5 | 18.0*
CCOC(=O)c1nc2ccccc2nc1C | 6.9* | -0.5 | 0.8 | -0.2 | -1.6 | -0.3 | 1.6
Nc1c(C(=O)Nc2ccc(Cl)c(C(=O)O)c2)sc2nc3c(cc12)CCCC3 | -0.9 | 1.2 | 0.0 | 0.2 | -1.0 | . | .
COC(=O)C1=C(C)N(Cc2cccc(C(F)(F)F)c2)C(=NCC2CC2)NC1c1ccccc1 (stereo unspecified) | 0.3 | -1.3 | . | 0.6 | -0.8 | . | .
Cc1ccccc1-c1nc(-c2ccc(Br)o2)no1 | 17.2* | 10.4 | 3.9 | 0.8 | 2.3* | 1.1 | 12.1*
CCc1ccc(-c2cn(C3CCCCC3)c(=S)[nH]2)cc1 | 10.6* | 7.4 | 0.2 | 0.8 | -0.1 | 0.1 | 1.3
[O-][n+]1c2ccccc2c2n1CCCN=C2c1ccc(Cl)cc1 | 8.0* | 3.0 | 1.8 | 1.7 | 0.6 | 0.0 | 8.6*
SMILES | hcDAF12 agonist | hgDAF-12 ag | DAX1 inh-1 | DAX1 inh-2 | ssDAF-12 act | LXR ag | hcDAF12 ag
Fc1ccc(-c2ncc3ccccn23)cc1 | 1.7 | 4.6 | 0.1 | 0.2 | -1.1 | . | .
COC(=O)[C@]12C[C@H](CC(=O)N3CCN(C(=O)c4ccco4)CC3)C(=O)N(Cc3cccc4ccccc34)C1=C[C@H](C(C)(C)C)O[C@@H]2C | -1.6 | -1.3 | . | -0.5 | -1.7 | . | .
O=C(/C=C/Nc1ccc(F)c(Cl)c1)c1ccco1 | 8.8* | 9.4 | 4.1 | 1.5 | 1.7* | 1.0 | 11.7*
CC1CN(CC(O)COC(c2ccc(Cl)cc2)c2ccc(Cl)cc2)CC(C)O1 (stereo unspecified) | -1.8 | -0.3 | -0.3 | -0.6 | -1.1 | . | .
Cc1ccc(-c2ccc(/C=N/NC(N)=S)o2)cc1 | 10.3* | 7.4 | 3.4 | 0.2 | 1.7* | 0.4 | 7.5*
O=c1[nH]c(SCc2ccc(Cl)cc2)nc2ccccc12 | -1.0 | -0.2 | 0.8 | 0.6 | -1.5 | . | .
COc1ccc2[nH]cc(C(=O)CNc3nc(C)cs3)c2c1 | 7.3* | 8.3 | -0.4 | 2.1 | 0.4 | 0.4 | 7.6*
COc1ccc(-n2c(SCC(=O)Nc3ccc(NC(C)=O)cc3)nc3c([nH]c4ccccc43)c2=O)cc1OC | 9.6* | -0.3 | 0.2 | -0.7 | 1.0* | -0.2 | 6.7*
Cc1csc(NC(=O)C2COc3ccccc3O2)n1 (stereo unspecified) | 7.0* | 7.0 | -1.8 | 2.8 | -0.3 | 0.7 | 4.6
O=C(/C=C(\Nc1cccc(Cl)c1F)c1ccccc1)c1ccccc1 | 0.3 | 4.9 | . | 0.0 | -1.1 | . | .
COc1ccc(C(=O)O/N=C(\N)c2ccc(Cl)cc2)cc1 | -1.5 | 5.8 | 1.9 | 0.4 | -0.8 | . | .
COc1ccc(CCN(Cc2cccs2)S(=O)(=O)c2ccc(C)s2)cc1OC | -1.5 | 0.4 | . | -3.2 | -1.6 | . | .
O=C(CSc1c[nH]c2ccccc12)NCC1CCCO1 (stereo unspecified) | 9.6* | 0.0 | 1.1 | -0.5 | 1.5* | -0.1 | 4.0
CSc1c(N(C)C)c(=O)c1=S | -0.4 | -0.7 | . | 0.0 | -1.1 | . | .
O=C(Nc1cccc(F)c1)/C(=C\c1ccco1)NC(=O)c1cccs1 | -0.2 | 1.9 | 1.8 | 0.7 | -1.1 | . | .
CCOC(=O)[C@]12CCCCC/C=C\1N(CCc1ccc(Cl)cc1)C(=O)[C@H]2CC(=O)NCCC(C)C | -2.7 | -1.9 | . | -0.7 | -0.7 | . | .
O=C(OCCCN1CCC2(CCC(c3ccccc3)CC2)C1=O)c1ccccc1 (stereo unspecified) | -0.8 | 3.7 | . | -0.4 | -1.3 | . | .
CCOc1ccc2nc(SCC(=O)Nc3ccc4c(c3)OCCO4)[nH]c2c1 | 7.3* | 2.8 | 0.3 | 0.1 | -0.7 | -0.2 | 0.7
COc1ccc(C2c3[nH]c4ccccc4c3CCN2C(=O)c2ccc(=O)n(C)n2)c(F)c1 (stereo unspecified) | 6.9* | 8.2 | 1.4 | 0.2 | 0.4 | 0.0 | 5.3
O=C(COC(=O)c1ccc2c(c1)C(=O)N(Cc1ccncc1)C2=O)Nc1ccccc1[N+](=O)[O-] | 7.0* | 0.9 | -0.4 | 0.6 | 0.4 | -0.1 | 6.2*

From PubChem
